14-3-3 Bad PPI: disrupts binding of bovine 14-3-3 zeta to phospho-Bad peptide. AID 781. P63103. 0.71% of 220,000 active. TR-FRET 14-3-3zeta/Dy647-pBad peptide displacement, 1 h. inhibition, % at 21.7 µM;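 active means inhibition above about 70%, limit read from the data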
eIF4E 4G PPI: eIF4E/eIF4G interaction inhibition in translation initiation | P63073+Q04637 | TR-FRET eIF4E-eIF4GI(517-606) binding, 2 h | inhibition, % at 21.7 µM | 0.37% of 220,000 active;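 active means inhibition above about 30%, limit read from the data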
Target sequence (P63073 whole entry, looked up): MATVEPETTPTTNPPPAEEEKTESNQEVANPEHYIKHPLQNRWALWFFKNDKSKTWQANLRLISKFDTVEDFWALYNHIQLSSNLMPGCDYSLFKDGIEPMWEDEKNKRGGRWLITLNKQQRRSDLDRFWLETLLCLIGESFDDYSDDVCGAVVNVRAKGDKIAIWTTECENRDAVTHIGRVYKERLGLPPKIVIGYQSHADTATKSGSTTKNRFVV
Target sequence (Q04637 whole entry, looked up): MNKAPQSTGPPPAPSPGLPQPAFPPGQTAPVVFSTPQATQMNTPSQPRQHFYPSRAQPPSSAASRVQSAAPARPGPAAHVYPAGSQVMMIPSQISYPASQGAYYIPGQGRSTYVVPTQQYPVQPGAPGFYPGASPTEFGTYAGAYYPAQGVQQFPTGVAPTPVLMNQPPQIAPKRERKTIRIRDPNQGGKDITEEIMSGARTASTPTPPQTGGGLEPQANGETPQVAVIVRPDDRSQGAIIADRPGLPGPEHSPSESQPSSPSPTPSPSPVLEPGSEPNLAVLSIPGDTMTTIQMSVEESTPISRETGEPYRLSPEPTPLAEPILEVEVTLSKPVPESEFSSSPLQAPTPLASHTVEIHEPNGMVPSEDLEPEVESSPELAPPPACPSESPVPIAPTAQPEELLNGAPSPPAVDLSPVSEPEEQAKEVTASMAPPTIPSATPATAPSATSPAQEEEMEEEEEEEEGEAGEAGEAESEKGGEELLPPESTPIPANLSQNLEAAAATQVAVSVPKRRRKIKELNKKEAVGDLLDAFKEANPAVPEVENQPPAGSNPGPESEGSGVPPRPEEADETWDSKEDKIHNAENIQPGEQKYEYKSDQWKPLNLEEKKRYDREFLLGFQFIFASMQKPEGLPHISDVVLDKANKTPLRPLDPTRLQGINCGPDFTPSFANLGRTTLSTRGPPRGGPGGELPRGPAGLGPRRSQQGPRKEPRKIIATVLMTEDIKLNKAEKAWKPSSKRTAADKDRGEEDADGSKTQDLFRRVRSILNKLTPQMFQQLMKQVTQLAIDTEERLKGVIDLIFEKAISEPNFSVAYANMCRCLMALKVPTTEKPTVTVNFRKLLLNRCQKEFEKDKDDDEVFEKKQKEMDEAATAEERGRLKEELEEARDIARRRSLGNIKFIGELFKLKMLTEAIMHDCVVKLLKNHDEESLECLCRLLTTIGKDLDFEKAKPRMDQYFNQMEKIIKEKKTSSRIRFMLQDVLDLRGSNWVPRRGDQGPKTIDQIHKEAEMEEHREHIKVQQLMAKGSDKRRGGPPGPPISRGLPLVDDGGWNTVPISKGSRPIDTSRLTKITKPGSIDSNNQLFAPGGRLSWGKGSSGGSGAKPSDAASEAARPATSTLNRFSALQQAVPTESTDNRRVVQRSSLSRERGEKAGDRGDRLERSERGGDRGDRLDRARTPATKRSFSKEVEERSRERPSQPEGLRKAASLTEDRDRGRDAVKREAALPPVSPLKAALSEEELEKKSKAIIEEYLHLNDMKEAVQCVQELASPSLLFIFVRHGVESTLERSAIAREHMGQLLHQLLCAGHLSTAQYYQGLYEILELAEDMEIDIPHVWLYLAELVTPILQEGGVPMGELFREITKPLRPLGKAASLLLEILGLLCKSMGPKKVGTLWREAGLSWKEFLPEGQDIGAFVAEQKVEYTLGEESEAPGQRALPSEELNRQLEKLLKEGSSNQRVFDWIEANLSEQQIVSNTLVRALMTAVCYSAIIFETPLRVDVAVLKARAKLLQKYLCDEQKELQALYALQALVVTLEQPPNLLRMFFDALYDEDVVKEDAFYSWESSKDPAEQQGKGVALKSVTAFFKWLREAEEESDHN
Mcl1 Bid PPI: Mcl-1/Bid interaction inhibition; Q07820; TR-FRET Mcl-1/Bid-Dy647 peptide binding, 1536-well; inhibition, % at 21.7 µM; 0.97% of 220,000 active;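 active means compounds that cut the binding signal by more than half at the single screening dose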;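 further: His-tagged Mcl-1 with europium anti-His antibody binding Bid BH3 peptide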
Mcl-1 Bim block: human Bim-Mcl-1 interaction inhibition | Bead-based flow cytometry, Bim peptide-Mcl-1 binding | 0.1% of 190,000 active | inhibition, % at 10 µM | AID 1009 | Q07820; in the data active means inhibition above about 40%
Pf gamet viab: inhibitors of late stage P. falciparum gametocyte viability. 0.065% of 150,000 active. inhibition, % at 10.9 µM. P. falciparum stage V gametocytes, ATP luminescence, 24 h;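 active means inhibition above the mean plus 3 SD of compounds within the control limits, set per campaign, cut at about 38% in these data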
Mcl1-Noxa inh: Mcl-1/Noxa interaction inhibition | Q07820 | TR-FRET Mcl-1/Noxa peptide binding, 2 h | inhibition, % at 21.7 µM | 1.5% of 220,000 active | AID 1022;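 active means compounds that cut the protein-peptide binding signal by more than 50% relative to plate controls in a single-dose test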;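 further: His-tagged Mcl-1 with rhodamine Noxa BH3 peptide and terbium anti-His antibody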
A number is an active result; - = inactive; . = not tested or not shown; [ ] = dose if it differs, or a comment. Most compounds without a hit are left out; they make up all but 2.7% or so of the library.

SMILES	14-3-3 Bad PPI	eIF4E 4G PPI	Mcl1 Bid PPI	Mcl-1 Bim block	Pf gamet viab	Mcl1-Noxa inh
CC1CCCN(Cc2c(O)ccc3c(=O)c(-c4nc5ccccc5s4)c(N)oc23)C1 (configuration not stated)	-	-	-	-	.	-
COc1ccc(-c2nc3ccccc3c(=O)n2CCOc2cccc(C)c2C)cc1	-	-	95	-	-	-
COc1ccc(C2C(C(=O)NCc3ccccn3)CCC(=O)N2c2cc(OC)c(OC)c(OC)c2)cc1 (configuration not stated)	-	-	-	-	-	-
Cc1ccc(C(=O)CSc2ncnc3sc4c(c23)CCCC4)cc1	-	33	-	-	.	-
Nc1nnc(-c2ccco2)s1	-	-	-	-	.	-
O=C(C[n+]1cc(-c2ccccc2)n2c1CCC2)N1c2ccccc2Sc2ccccc21	-	-	90	-	-	-
CCc1nnc(NC(=O)Cn2nc(-c3ccccc3OC)ccc2=O)s1	-	36	-	-	-	-
Cc1ccc(-c2cn(-c3ccccc3)c(SCC(N)=O)n2)cc1C	-	-	87	-	.	-
CC(=O)c1ccc(NC(=S)NNC(=O)c2ccncc2)cc1	-	-	92	-	-	-
O=C(NCC1COCCO1)C1CCN(S(=O)(=O)c2ccccc2)CC1 (configuration not stated)	-	-	-	-	.	-
COC(=O)c1ccc2nc(Nc3nc4ccc(F)cc4s3)sc2c1	77	-	81	-	.	95
Nc1nncn1C(=O)c1ccc(Cl)cc1Cl	-	-	-	-	.	-
CCOC(=O)C1CCCN(Cc2ccccc2F)C1 (configuration not stated)	73	-	-	-	-	-
O=C(CSc1nc2cc([N+](=O)[O-])ccc2n1-c1ccccc1)NCc1ccc2c(c1)OCO2	-	-	-	-	-	58.0
CCN(CC)CCNC(=O)c1c(O)c2cc(OC)c(OC)cc2[nH]c1=O	-	-	-	-	.	-
COc1ccc(CCNS(=O)(=O)c2ccc3c(c2)OCCO3)cc1	83.9	-	-	-	-	-
Cc1[nH]c2ccccc2c1C(c1ccncc1)N1CCN(c2ccccn2)CC1 (configuration not stated)	-	-	-	-	-	-
Cc1ccc(S(=O)(=O)/N=C(\CN2CCCCC2)N2CCOCC2)cc1	-	-	-	-	-	-
COc1cc2c(cc1OC)CN(CC(=O)Nc1ccc(C#N)cc1)CC2	-	-	98	-	-	-
CCOC(=O)C1=C(CP(=O)(c2ccccc2)c2ccccc2)NC(=O)NC1c1ccc(Cl)cc1 (configuration not stated)	-	-	-	-	.	-
NC(=O)CC(NC(=O)c1cccc(Br)c1)c1ccc(NC2CCC2)c([N+](=O)[O-])c1 (configuration not stated)	.	.	.	.	-	.
O=C(c1ccco1)N1CCN(Cc2cccc(F)c2)CC1	73	-	-	-	.	-
CC(=O)Nc1ccc(-c2nc3c(C)cccc3[nH]2)cc1	72	-	-	-	.	-
COc1ccc(CN(C(=O)c2ccco2)c2ccc(Br)cc2)cc1OC	-	-	-	-	-	-
COc1ccc(NC(=O)COC(=O)c2ccc(Cl)c(S(N)(=O)=O)c2)c([N+](=O)[O-])c1	-	-	-	.	-	53
SMILES	14-3-3 Bad PPI	eIF4E 4G PPI	Mcl1 Bid PPI	Mcl-1 Bim block	Pf gamet viab	Mcl1-Noxa inh
Cc1ccc(Nc2nnc(SC3CCOC3=O)s2)c(C)c1 (configuration not stated)	79.7	-	-	-	.	-
CCC1=NNc2cccc3c(OC)ccc1c23	-	-	-	-	.	78
Cc1c(NC(=O)c2cc(CC(C)C)on2)c(=O)n(-c2ccccc2)n1C	-	33.8[fluorescence artefact?]	-	-	.	-
Cc1[nH]c2ccccc2c1C(c1ccccn1)N1CCC(C(N)=O)CC1 (configuration not stated)	-	-	-	-	.	57
COC(=O)Cn1c(N)[n+](Cc2ccccc2)c2ccccc21	.	.	.	.	-	.
C#CCOCCOCCOCCNc1nc(N2CCN(C(=O)[C@H](CCCCN)n3cc([C@@H](N)[C@H](C)CC)nn3)CC2)nc(N2CCN(C(=O)[C@H](CCC(=O)O)n3cc([C@@H](N)CCCCN)nn3)CC2)n1	.	.	.	.	-	.
N#C/C(=C\c1ccc(O)c([N+](=O)[O-])c1)c1nc2ccccc2s1	-	-	-	-	-	66
CCOC(=O)C1CCN(c2nc(C)cc(C)c2C#N)CC1	-	-	-	-	-	-
COc1ccc(COC(=O)NNC(=O)c2ccccc2Cl)cc1	-	-	-	47	.	-
COc1cc(OC)cc(-c2c(-c3cccs3)c3cc(-c4ccc(OC)c(OC)c4)ccc3n2C)c1	.	.	.	.	-	.
Cc1c(NC(=O)COC(=O)c2c3c(nc4ccccc24)CCCC3)c(=O)n(-c2ccccc2)n1C	-	-	-	-	-	-
O=C(O)[C@H](Cc1ccccc1)N1Cc2ccccc2C1=O	-	-	72	-	.	-
Cc1ccc2c(c1)-c1[nH]c(=S)ncc1CS2	-	-	-	-	-	-
O=C1CS/C(=N\C(=O)N2c3ccccc3Sc3ccccc32)N1	-	-	-	-	-	69
O=C(CCCOc1ccc(Cl)cc1Cl)Nc1cccnc1	78	-	-	-	.	-
CCC(CC)NC(=O)COC(=O)c1cc(Br)ccc1Cl	-	-	97	-	-	-
Clc1cccc2sc(N3CCCCC3)nc12	-	-	-	-	.	-
COc1ccc(N2C(=O)C3CCCN3C2=O)cc1 (configuration not stated)	-	-	-	-	-	102.2
CC1CCc2cc(F)ccc2N1C(=O)CCC(=O)O (configuration not stated)	-	-	-	-	.	-
CCN(C(=O)c1cc2cccc(OC)c2oc1=O)c1ccccc1	-	-	-	-	-	-
O=S(=O)(Cc1noc(-c2ccc(Cl)cc2)n1)Cc1ccco1	-	-	-	.	-	-
COc1ccc(CN2CCSCC2)cc1O	76	-	-	-	-	-
COc1cc(NC(=O)c2ccccc2[N+](=O)[O-])ccc1NC(=O)C(C)C	-	-	-	-	-	-
O=C(COc1ccccc1)Nc1ccc(Cl)cn1	-	-	-	-	-	-
COc1ccc(N/C=C\C(=O)c2ccc3ccccc3c2)cc1	.	.	.	.	-	.
CCCCC(=O)Nc1ccc2oc(-c3ccncc3)nc2c1	-	54.9	-	-	-	-

Source: PubChem BioAssay (several laboratories)
